Compound activity from PubChem.
A selection: hits, their analogues and other compounds. The true share with any hit is near 2.7%.
NadD inh = NadD (S. aureus) enzyme inhibition. purified NadD enzyme, colorimetric absorbance read-out. inhibition, % at 20 µM. 360,000 compounds, 0.78% hits; in the data active means inhibition above about 26%
bovine MsrA act = activators of bovine methionine sulfoxide reductase A. 360,000 compounds, 0.3% hits. purified bovine MsrA, absorbance read-out. AID 602163. activation, % at 10.6 µM; in the data active means activation above about 7.5%;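 further: 0% = vehicle and 100% = reference activator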
MsrA inhibitor = inhibits bovine methionine sulfoxide reductase A; purified bovine MsrA, absorbance read-out; inhibition, % at 15.5 µM; 360,000 compounds, 0.75% hits; AID 651718;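 further: 0% = vehicle wells with enzyme and 100% = reference inhibitor wells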
rCAG RNA binder = r(CAG) repeat RNA binding | 370,000 compounds, 1.3% hits | inhibition, % at 3 µM | TO-PRO-1 dye displacement fluorescence;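 active means inhibition above the plate cutoff, the mean of all test compounds on that plate plus 3 SD, cut at about 35% in these data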;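 further: 0% = DMSO alone and 100% = 100 µM mitoxantrone as full dye displacement; higher means more dye released from RNA so lower well fluorescence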
MsrA conf = bovine MsrA inhibition, confirmed | shares compounds with MsrA inhibitor | purified bovine MsrA, absorbance read-out | inhibition, % at 15.5 µM | 2,300 compounds, 41% hits;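 further: coupled to thioredoxin reductase with NADPH and selenocystamine and DMSO as substrate; 0% = vehicle only and 100% = full effect of reference inhibitor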
* hit, by the source's call; . = no result given. Unless noted, no stated cut-off is given here; in the data, active means inhibition above about 4.5%; inactive means the rest.

SMILES	NadD inh	bovine MsrA act	MsrA inhibitor	rCAG RNA binder	MsrA conf
CC(C)C[C@H]1CN([C@@H](Cc2ccc(O)cc2)CN2CCC[C@@H]2CN2C(=O)C(=O)NC[C@@H]2Cc2ccccc2)C(=O)C(=O)N1CC1CCCCCC1	29	-2	0	5	.
CSc1nc2sc3c(c2c2nnnn12)CCCC3	-11	-6	12*	6	17*
Cc1nc2scc(-c3ccccc3)c2c(=O)n1N	0	-3	1	3	.
COc1ccc(-c2cc(C(=O)OCC(=O)N3CCOCC3)c3ccccc3n2)cc1	-3	-6	4.7*	0	1
CCN(CC)C(=O)CSc1nc2ccccc2c(=O)n1-c1cccc(OC)c1	-1	-2	1	0	.
COCCn1c(C)cc(C(=O)CSc2ccc3ccccc3n2)c1C	0	-2	2	4	.
C/C(=N\Nc1ccc(S(N)(=O)=O)cc1[N+](=O)[O-])c1ccco1	-2	-7	9.2*	12	5.4*
Cn1c(CC(=O)Nc2ccccc2Cl)nnc1SCC(=O)NC1CCCCC1	-10	-5	0	0	.
N#Cc1cc([N+](=O)[O-])ccc1N1CCCC1	3	-2	11*	1	5.0*
COc1ccc(/C=N/NC(=O)Cc2ccc(Cl)cc2)cc1OC	1	-5	0	-6	.
COc1ccc(N2CCN(C(=O)CSc3nnc(-c4ccco4)n3C)CC2)cc1	.	.	0	-4	.
CCN1C(=O)/C(=C\c2nc3ccccc3c(=O)n2CC)c2ccccc21	-1	-10	4.7*	-8	1
CCN(C(=O)COC(=O)c1cc2c(s1)CCCC2)c1c(N)n(Cc2ccccc2)c(=O)[nH]c1=O	17	-4	0	3	.
CN(C)/C=C1\Oc2ccc3ccccc3c2C1=O	2	-5	-1	17	.
O=C(O)Cc1sc(Nc2ccccc2)nc1-c1cccs1	12	-7	4.9*	16	0
CCc1nc2c(OCC(=O)c3ccc(Cl)cc3Cl)cccn2c1N(C)C(=O)c1cccs1	6	-5	-1	7	.
CC(C)Cn1cc(C(=O)NCCCN2CCCC2=O)c2c3ccccc3n(C)c2c1=O	-1	-11	4.9*	3	1
COc1ccc(-c2nnc(SCC(=O)N/N=C/c3ccccc3C(=O)O)n2-c2ccccc2)cc1	6	-10	0	21	.
Cc1noc(NS(=O)(=O)c2ccc(NC(=O)CSc3nc4ccccc4[nH]3)cc2)c1C	-1	-3	1	32	.
CC(/C=C/c1ccc2c(c1)OCO2)=N/NC(=O)c1ccc(C)nc1	2	-2	5.4*	3	7.1*
COC(=O)/C=C1\S/C(=N/N=C/c2ccco2)NC1=O	-2	-4	4.7*	7	4
CN(C)c1nc(OCCNC(=O)Nc2ccccc2)nc(N2CCCCC2)n1	-11	-3	1	-4	.
Nc1ccc(SCC(=O)Nc2cccc([N+](=O)[O-])c2)cc1	-7	-7	1	2	.
CCOC(=O)/C(=C/c1c[nH]c2ccccc12)NC(C)=O	-5	0	5.0*	0	3
CCN(CC)C(=O)c1sc(NC(=O)c2ccc3c(c2)OCO3)c(C#N)c1C	-2	-13	2	0	.
SMILES	NadD inh	bovine MsrA act	MsrA inhibitor	rCAG RNA binder	MsrA conf
O=C(NCCc1ccccc1)c1ccc(=O)oc1	-1	-15	8.2*	33	8.0*
CCN(CC)c1ccc(/C=N/NC(=O)Cc2ccc(OC)c(OC)c2)cc1	-4	-7	5.2*	-3	2
Cc1cc2nc(C(C)(C)C)c(CC3CCCCC3)n2c(C)c1Br	10	-2	0	5	.
Cc1ccc(OCCC(=O)N2CCN(c3ccc(O)cc3)CC2)cc1	-3	-2	-1	-1	.
CCOC(=O)C(C)Sc1nnc(NC(=O)c2ccc3c(c2)OCO3)s1 (stereo unspecified)	-6	-5	5.1*	-1	2
COc1ccc(-c2cc(C(F)(F)F)n3nc(C(=O)O)nc3n2)cc1	-8	-5	5.1*	1	4
CCC(C)c1ccccc1NC(=O)COC(=O)C1=NN(c2ccccc2)C(=O)CC1 (stereo unspecified)	-6	-4	39*	0	30*
C=CCc1cccc(C=NNC(=O)c2ccco2)c1O	.	.	.	5	.
O=C(CSc1nccc(=O)[nH]1)Nc1ccc2ccccc2c1	-3	-3	-1	9	.
CCN(CC)S(=O)(=O)c1cc(NS(=O)(=O)c2cccs2)ccc1C	-5	-6	1	6	.
N=c1occ(C(=O)c2cc(F)ccc2O)cc1C(=O)NC1CCCCC1	1	-2	4.9*	3	0
COC(=O)C1=C(C)N=c2s/c(=C/c3ccoc3)c(=O)n2C1c1ccccc1 (stereo unspecified)	24	-2	.	.	.
O=C1OC(c2ccco2)=N/C1=C\c1ccc(-c2cccc(C(F)(F)F)c2)o1	10	-2	5.6*	33	2
